The text below walks through data of paper PMC11006913.

Assay in all cases: PBM; 200 nM protein, PBS
Common to all, as to settings: dsDNA, one strand shown

Test [1] deals with HESX1 (Homo sapiens, UniProt Q9UBX0 95-180, R165K).
Test [2] has as its target HESX1 (Homo sapiens, UniProt Q9UBX0 95-180).
Test [3] addresses T1, NKX2-6 (Homo sapiens, UniProt A6NCS4 118-204, R150C).
T1 sequence: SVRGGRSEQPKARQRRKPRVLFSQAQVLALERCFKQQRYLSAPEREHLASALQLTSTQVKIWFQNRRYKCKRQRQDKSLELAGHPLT

In test [4] the target is HESX1 (Homo sapiens, UniProt Q9UBX0 95-180, R109Q).
In test [5] the target is HESX1 (Homo sapiens, UniProt Q9UBX0 95-180, P111T).
Test [6] concerns the target HESX1 (Homo sapiens, UniProt Q9UBX0 95-180, F115L).
For test [7], the target named is HOXC10 (Homo sapiens, UniProt Q9NYD6 254-340).
The target of test [8] is PRRX1 (Homo sapiens, UniProt P54821 80-166, F113S).
Test [9] concerns the target HOXC10 (Homo sapiens, UniProt Q9NYD6 254-340, K271E).
For test [10], the target named is PRRX1 (Homo sapiens, UniProt P54821 80-166).
The target in test [11] is ALX4 (Homo sapiens, UniProt Q9H161 200-286).
Test [12] concerns the target ALX4 (Homo sapiens, UniProt Q9H161 200-286, Q225E).
Test [13] addresses VAX1 (Homo sapiens, UniProt Q5SQQ9 86-172).
The target in test [14] is VAX1 (Homo sapiens, UniProt Q5SQQ9 86-172, T142I).
For test [15], the target named is VAX1 (Homo sapiens, UniProt Q5SQQ9 86-172, K157R).
Test [16] concerns the target HOXB6 (Homo sapiens, UniProt P17509 132-218, K202E).
Test [17] addresses MSX2 (Homo sapiens, UniProt P35548 130-214, R199I).
The target in test [18] is ALX3 (Homo sapiens, UniProt O95076 139-225, N203Q).
The target in test [19] is T2, PAX4 (Homo sapiens, UniProt O43316 9-242, F177V).
T2 sequence: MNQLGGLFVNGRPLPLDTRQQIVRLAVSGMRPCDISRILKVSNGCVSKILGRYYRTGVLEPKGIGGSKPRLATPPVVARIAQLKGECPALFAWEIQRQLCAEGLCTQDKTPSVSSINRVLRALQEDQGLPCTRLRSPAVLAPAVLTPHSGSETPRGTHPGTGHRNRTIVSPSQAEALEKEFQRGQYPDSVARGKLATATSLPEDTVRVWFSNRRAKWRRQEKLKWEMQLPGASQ

The target in test [20] is MSX2 (Homo sapiens, UniProt P35548 130-214).
For test [21], the target named is MSX2 (Homo sapiens, UniProt P35548 130-214, F161Y).
Test [22] has as its target ALX3 (Homo sapiens, UniProt O95076 139-225, N203S).
In test [23] the target is ALX1 (Homo sapiens, UniProt Q15699 118-204, L144V).
In test [24] the target is PITX2 (Homo sapiens, UniProt Q99697 72-157).
For test [25], the target named is ALX1 (Homo sapiens, UniProt Q15699 118-204, L144R).
Test [26] addresses ALX1 (Homo sapiens, UniProt Q15699 118-204).

HESX1 (Homo sapiens, UniProt Q9UBX0 95-180, P111T), sequence (Q9UBX0 95-180 P111T): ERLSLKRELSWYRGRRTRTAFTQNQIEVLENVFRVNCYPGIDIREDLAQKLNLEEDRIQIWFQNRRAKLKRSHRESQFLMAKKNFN
HESX1 (Homo sapiens, UniProt Q9UBX0 95-180, R109Q), sequence (Q9UBX0 95-180 R109Q): as the sequence (Q9UBX0 95-180 P111T) above, with R15Q, T17P counted along it
HESX1 (Homo sapiens, UniProt Q9UBX0 95-180, F115L), sequence (Q9UBX0 95-180 F115L): as the sequence (Q9UBX0 95-180 P111T) above, with T17P, F21L counted along it
HESX1 (Homo sapiens, UniProt Q9UBX0 95-180), sequence (Q9UBX0 95-180): as the sequence (Q9UBX0 95-180 P111T) above, with T17P counted along it
HESX1 (Homo sapiens, UniProt Q9UBX0 95-180, R165K), sequence (Q9UBX0 95-180 R165K): as the sequence (Q9UBX0 95-180 P111T) above, with T17P, R71K counted along it
PRRX1 (Homo sapiens, UniProt P54821 80-166, F113S), sequence (P54821 80-166 F113S): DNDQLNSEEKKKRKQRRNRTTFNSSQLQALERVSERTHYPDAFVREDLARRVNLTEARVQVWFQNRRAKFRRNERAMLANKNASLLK
HOXC10 (Homo sapiens, UniProt Q9NYD6 254-340), sequence (Q9NYD6 254-340): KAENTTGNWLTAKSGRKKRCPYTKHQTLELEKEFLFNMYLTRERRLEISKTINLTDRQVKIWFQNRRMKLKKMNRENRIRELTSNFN
ALX4 (Homo sapiens, UniProt Q9H161 200-286), sequence (Q9H161 200-286): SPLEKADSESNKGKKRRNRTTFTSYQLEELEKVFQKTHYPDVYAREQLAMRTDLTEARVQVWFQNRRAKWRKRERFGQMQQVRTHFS
ALX4 (Homo sapiens, UniProt Q9H161 200-286, Q225E), sequence (Q9H161 200-286 Q225E): as the sequence (Q9H161 200-286) above, with Q26E counted along it
PRRX1 (Homo sapiens, UniProt P54821 80-166), sequence (P54821 80-166): as the sequence (P54821 80-166 F113S) above, with S34F counted along it
VAX1 (Homo sapiens, UniProt Q5SQQ9 86-172), sequence (Q5SQQ9 86-172): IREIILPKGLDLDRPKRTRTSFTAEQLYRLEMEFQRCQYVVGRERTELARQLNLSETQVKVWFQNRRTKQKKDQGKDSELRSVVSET
ALX1 (Homo sapiens, UniProt Q15699 118-204), sequence (Q15699 118-204): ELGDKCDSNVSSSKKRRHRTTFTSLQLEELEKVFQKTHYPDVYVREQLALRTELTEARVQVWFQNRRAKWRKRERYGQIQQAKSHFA
ALX1 (Homo sapiens, UniProt Q15699 118-204, L144V), sequence (Q15699 118-204 L144V): as the sequence (Q15699 118-204) above, with L27V counted along it
MSX2 (Homo sapiens, UniProt P35548 130-214, F161Y), sequence (P35548 130-214 F161Y): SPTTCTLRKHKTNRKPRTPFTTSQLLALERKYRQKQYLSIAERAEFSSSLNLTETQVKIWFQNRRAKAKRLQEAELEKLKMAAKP
HOXB6, sequence (P17509 132-218 K202E): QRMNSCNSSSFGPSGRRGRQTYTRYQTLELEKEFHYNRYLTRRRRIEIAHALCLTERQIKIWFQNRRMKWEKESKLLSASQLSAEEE
ALX3 (Homo sapiens, UniProt O95076 139-225, N203S), sequence (O95076 139-225 N203S): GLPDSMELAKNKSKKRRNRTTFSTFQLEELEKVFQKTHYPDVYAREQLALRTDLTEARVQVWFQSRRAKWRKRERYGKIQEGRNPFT
MSX2 (Homo sapiens, UniProt P35548 130-214, R199I), sequence (P35548 130-214 R199I): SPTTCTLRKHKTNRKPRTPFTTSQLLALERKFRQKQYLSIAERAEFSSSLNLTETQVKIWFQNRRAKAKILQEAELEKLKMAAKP
ALX3 (Homo sapiens, UniProt O95076 139-225, N203Q), sequence (O95076 139-225 N203Q): as the sequence (O95076 139-225 N203S) above, with S65Q counted along it
VAX1 (Homo sapiens, UniProt Q5SQQ9 86-172, K157R), sequence (Q5SQQ9 86-172 K157R): as the sequence (Q5SQQ9 86-172) above, with K72R counted along it
VAX1 (Homo sapiens, UniProt Q5SQQ9 86-172, T142I), sequence (Q5SQQ9 86-172 T142I): as the sequence (Q5SQQ9 86-172) above, with T57I counted along it
ALX1 (Homo sapiens, UniProt Q15699 118-204, L144R), sequence (Q15699 118-204 L144R): as the sequence (Q15699 118-204) above, with L27R counted along it
MSX2 (Homo sapiens, UniProt P35548 130-214), sequence (P35548 130-214): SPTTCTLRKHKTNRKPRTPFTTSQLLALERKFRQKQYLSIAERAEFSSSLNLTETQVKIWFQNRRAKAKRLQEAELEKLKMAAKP
HOXC10 (Homo sapiens, UniProt Q9NYD6 254-340, K271E), sequence (Q9NYD6 254-340 K271E): as the sequence (Q9NYD6 254-340) above, with K18E counted along it

On to CCGCCGAG, for which the binding signal in test [1] is 6.43 upbm affinity estimate (log intensity, higher = more binding, comparable within an allelic series); in [2], 6.32 upbm affinity estimate (log intensity, higher = more binding, comparable within an allelic series); in [3], 9.67 upbm affinity estimate (log intensity, higher = more binding, comparable within an allelic series); in test [4], 6.49 upbm affinity estimate (log intensity, higher = more binding, comparable within an allelic series); in test [5], 6.43 upbm affinity estimate (log intensity, higher = more binding, comparable within an allelic series); in [6], 6.38 upbm affinity estimate (log intensity, higher = more binding, comparable within an allelic series).

For ATTATAGC, the binding signal is 8.55 upbm affinity estimate (log intensity, higher = more binding, comparable within an allelic series) in test [1] and 8.71 upbm affinity estimate (log intensity, higher = more binding, comparable within an allelic series) in [2].

On to ATTAAGGA, for which the binding signal is 8.58 upbm affinity estimate (log intensity, higher = more binding, comparable within an allelic series) in test [1] and 9.12 upbm affinity estimate (log intensity, higher = more binding, comparable within an allelic series) in [2].

For ACCAAATA, the binding signal was 7.74 upbm affinity estimate (log intensity, higher = more binding, comparable within an allelic series) in [1]; 10.8 upbm affinity estimate (log intensity, higher = more binding, comparable within an allelic series) in [7]; 7.83 upbm affinity estimate (log intensity, higher = more binding, comparable within an allelic series) in [2]; 7.46 upbm affinity estimate (log intensity, higher = more binding, comparable within an allelic series) in test [5].

Turning to CGGCTAGC, the binding signal in test [1] is 6.5 upbm affinity estimate (log intensity, higher = more binding, comparable within an allelic series); in test [7], 9.98 upbm affinity estimate (log intensity, higher = more binding, comparable within an allelic series); in [8], 9.18 upbm affinity estimate (log intensity, higher = more binding, comparable within an allelic series); in [2] it was 6.49 upbm affinity estimate (log intensity, higher = more binding, comparable within an allelic series); in [9], 10 upbm affinity estimate (log intensity, higher = more binding, comparable within an allelic series); in test [4], 6.39 upbm affinity estimate (log intensity, higher = more binding, comparable within an allelic series). Moreover, the binding signal in [5] was 6.54 upbm affinity estimate (log intensity, higher = more binding, comparable within an allelic series); in test [6], 6.45 upbm affinity estimate (log intensity, higher = more binding, comparable within an allelic series); in [10], 9.46 upbm affinity estimate (log intensity, higher = more binding, comparable within an allelic series).

As for AATGTAAG, the binding signal in test [1] was 7.66 upbm affinity estimate (log intensity, higher = more binding, comparable within an allelic series); in test [2], 7.68 upbm affinity estimate (log intensity, higher = more binding, comparable within an allelic series).

For the sequence CTCTCCAG, the binding signal in test [1] was 6.3 upbm affinity estimate (log intensity, higher = more binding, comparable within an allelic series); in test [11] it was 7.91 upbm affinity estimate (log intensity, higher = more binding, comparable within an allelic series); in [12], 7.91 upbm affinity estimate (log intensity, higher = more binding, comparable within an allelic series); in [2] it was 6.32 upbm affinity estimate (log intensity, higher = more binding, comparable within an allelic series); in test [4], 6.51 upbm affinity estimate (log intensity, higher = more binding, comparable within an allelic series); in [13], 7 upbm affinity estimate (log intensity, higher = more binding, comparable within an allelic series). The binding signal was 6.4 upbm affinity estimate (log intensity, higher = more binding, comparable within an allelic series) in test [5]; 6.42 upbm affinity estimate (log intensity, higher = more binding, comparable within an allelic series) in test [6]; 7.16 upbm affinity estimate (log intensity, higher = more binding, comparable within an allelic series) in test [14]; 7.01 upbm affinity estimate (log intensity, higher = more binding, comparable within an allelic series) in [15].

AGGTACCT: the binding signal is 6.5 upbm affinity estimate (log intensity, higher = more binding, comparable within an allelic series) in [1]; 8.17 upbm affinity estimate (log intensity, higher = more binding, comparable within an allelic series) in test [11]; 8.34 upbm affinity estimate (log intensity, higher = more binding, comparable within an allelic series) in [12]; 6.5 upbm affinity estimate (log intensity, higher = more binding, comparable within an allelic series) in test [2]; 6.6 upbm affinity estimate (log intensity, higher = more binding, comparable within an allelic series) in test [4]; 6.54 upbm affinity estimate (log intensity, higher = more binding, comparable within an allelic series) in test [5]. Also, the binding signal in [6] is 6.63 upbm affinity estimate (log intensity, higher = more binding, comparable within an allelic series).

For TAATTGTA, the binding signal in test [1] is 11.4 upbm affinity estimate (log intensity, higher = more binding, comparable within an allelic series); in test [16], 10 upbm affinity estimate (log intensity, higher = more binding, comparable within an allelic series); in [2] it was 11.8 upbm affinity estimate (log intensity, higher = more binding, comparable within an allelic series); in [17], 12.5 upbm affinity estimate (log intensity, higher = more binding, comparable within an allelic series); in test [18] it was 8.59 upbm affinity estimate (log intensity, higher = more binding, comparable within an allelic series); in test [19], 10.5 upbm affinity estimate (log intensity, higher = more binding, comparable within an allelic series). In addition, the binding signal in test [20] was 13.6 upbm affinity estimate (log intensity, higher = more binding, comparable within an allelic series); in test [4] it was 8.46 upbm affinity estimate (log intensity, higher = more binding, comparable within an allelic series); in test [5], 10.1 upbm affinity estimate (log intensity, higher = more binding, comparable within an allelic series); in test [21], 13.3 upbm affinity estimate (log intensity, higher = more binding, comparable within an allelic series); in test [6], 7.75 upbm affinity estimate (log intensity, higher = more binding, comparable within an allelic series); in test [22], 8.7 upbm affinity estimate (log intensity, higher = more binding, comparable within an allelic series).

Take TAGCTTAA: the binding signal was 7.4 upbm affinity estimate (log intensity, higher = more binding, comparable within an allelic series) in [1] and 7.51 upbm affinity estimate (log intensity, higher = more binding, comparable within an allelic series) in test [2].

Turning to ACGGAAGG, the binding signal is 6.5 upbm affinity estimate (log intensity, higher = more binding, comparable within an allelic series) in test [1]; 9.38 upbm affinity estimate (log intensity, higher = more binding, comparable within an allelic series) in [8]; 6.36 upbm affinity estimate (log intensity, higher = more binding, comparable within an allelic series) in test [2]; 6.56 upbm affinity estimate (log intensity, higher = more binding, comparable within an allelic series) in [23]; 7.95 upbm affinity estimate (log intensity, higher = more binding, comparable within an allelic series) in test [24]; 6.44 upbm affinity estimate (log intensity, higher = more binding, comparable within an allelic series) in test [25]. The binding signal in test [4] is 6.53 upbm affinity estimate (log intensity, higher = more binding, comparable within an allelic series); in test [5], 6.63 upbm affinity estimate (log intensity, higher = more binding, comparable within an allelic series); in test [6] it was 6.5 upbm affinity estimate (log intensity, higher = more binding, comparable within an allelic series); in [26], 6.35 upbm affinity estimate (log intensity, higher = more binding, comparable within an allelic series); in [10] it was 9.17 upbm affinity estimate (log intensity, higher = more binding, comparable within an allelic series).

AATGAGAG: the binding signal was 7.5 upbm affinity estimate (log intensity, higher = more binding, comparable within an allelic series) in [1] and 7.55 upbm affinity estimate (log intensity, higher = more binding, comparable within an allelic series) in test [2].
